SENP6 inh: inhibitors of human SENP6 protease; AID 2599; inhibition, % at 10 µM; hit rate 1.8% among 330,000; Recombinant SENP6 catalytic domain, aminoluciferin luminescence; Q9GZR1;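 active = inhibition above about 50% at the single tested dose, limit read from the data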
SENP8 block-1: inhibitors of human SENP8 protease. Q96LD8. hit rate 0.64% among 360,000. recombinant SENP8, Nedd8 substrate fluorescence. inhibition, % at 20 µM; in the data active = inhibition mostly above about 40%, no sharp cut-off; inactive = mostly below about 27%
PPC-1+TRAIL kill: PPC-1 cancer cell killing with TRAIL present; PPC-1 cells + TRAIL, ATPLite viability luminescence; hit rate 0.41% among 220,000; cell killing (% activity), % at 4 µM or 5 µM;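 active = cell killing above 50% in the first pass at 4 µM, then a duplicate retest at 5 µM averaging 50% or more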
SENP8 block-2: blocks the human protease SENP8; Q96LD8; inhibition, % at 10 µM; hit rate 1.2% among 330,000; purified SENP8, Z-RLRGG-aminoluciferin cleavage, luminescence; in the data active = inhibition above about 50%
TRAIL sens C8: caspase-8 TRAIL sensitization. NB7+C8 cells + TRAIL, ATPlite viability luminescence. inhibition (viability loss, TRAIL sensitization), % at 10 µM. hit rate 1% among 360,000. AID 624354;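 active = compounds causing at least 50% loss of cell viability in the single-dose screen, relative to plate controls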
SENP7 block: blocks the human protease SENP7. recombinant SENP7, Z-RLRGG-aminoluciferin luminescence, 40 min. hit rate 1.5% among 330,000. Q9BQF6. inhibition, % at 5 µM;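 active = inhibition above about 50% at the single test dose, limit read from the data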
Target sequence (Q9BQF6 706-1050 limits assumed): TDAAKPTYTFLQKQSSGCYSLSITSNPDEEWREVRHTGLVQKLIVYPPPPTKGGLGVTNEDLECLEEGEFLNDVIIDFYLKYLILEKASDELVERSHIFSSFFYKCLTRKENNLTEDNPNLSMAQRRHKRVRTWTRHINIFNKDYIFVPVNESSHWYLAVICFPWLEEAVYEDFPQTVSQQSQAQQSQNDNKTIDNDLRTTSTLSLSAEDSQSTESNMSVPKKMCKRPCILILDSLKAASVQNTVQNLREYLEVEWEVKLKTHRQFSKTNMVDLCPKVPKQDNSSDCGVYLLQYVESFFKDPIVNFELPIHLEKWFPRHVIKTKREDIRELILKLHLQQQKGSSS
SENP8 conf: confirmation of human SENP8 protease inhibitors. inhibition, % at 12.5 µM. Recombinant SENP8, Z-RLRGG-aminoluciferin luminescence, 60 min. hit rate 40% among 6,200. shares compounds with SENP7 block;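 active = mean inhibition across replicates above about 50%, limit read from the data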
SENP6 confirm: confirmation of human SENP6 protease inhibitors; shares compounds with SENP7 block; recombinant SENP6, Z-RLRGG-aminoluciferin luminescence; inhibition, % at 12.5 µM; hit rate 58% among 6,200
SENP7 confirm: confirmation of human SENP7 protease inhibitors; AID 488917; recombinant SENP7, Z-RLRGG-aminoluciferin luminescence, 40 min; shares compounds with SENP7 block; hit rate 69% among 6,200; inhibition, % at 12.5 µM
Casp3 SENP sel: inhibits human caspase-3 in SENP selectivity test; inhibition, % at 12.5 µM; shares compounds with SENP7 block; AID 488918; hit rate 60% among 6,200; purified caspase-3, Z-DEVD-aminoluciferin luminescence, 60 min;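 active = mean inhibition above about 50%, limit read from the data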
SENP luc ctr: counter-screen for SENP inhibitors: luminescence interference. hit rate 39% among 6,200. inhibition, % at 12.5 µM. shares compounds with SENP7 block. Pre-incubated SENP8/Z-RLRGG-aminoluciferin, luciferase luminescence interference. AID 488919;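 active = mean inhibition above about 50% when retested at one dose, limit read from the data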
Large screens that a line does not name were inactive (follow-up assays come after a bar, where shown). Sampled rows, rich in hits. Any-hit rate of the full collection: about 3%.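 Rule for the calls, unless noted: active = mean inhibition above about 50% in the one-dose retest (limit read from the data); inactive = the rest.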

O=C(c1cc(-c2cccc(O)c2)on1)N1CCCCC1	SENP8 block-2 61, SENP7 block 68 | SENP8 conf inactive | SENP6 confirm 67 | SENP7 confirm 91 | Casp3 SENP sel 78 | SENP luc ctr 73
CCOC(=O)C1(CCOc2ccccc2)CCN(Cc2cccc(OC)c2O)CC1	none (no result: PPC-1+TRAIL kill)
O=C1c2ccccc2C(=O)C1c1ccc(Br)cc1	SENP6 inh 94.5, SENP8 block-2 92.6 (no result: PPC-1+TRAIL kill) | SENP8 conf 95.8 | SENP6 confirm 94.3 | SENP7 confirm 100.0 | Casp3 SENP sel 89.1 | SENP luc ctr 95.2
O=C(O)c1ccc(Nc2nc(-c3ccccc3)cs2)cc1	SENP6 inh 84, SENP7 block 65 | SENP8 conf 72 | SENP6 confirm 70 | SENP7 confirm 90 | Casp3 SENP sel 63 | SENP luc ctr 80
COc1ccc(N2C(=O)/C(=C/c3ccc([N+](=O)[O-])cc3)C=C2c2ccccc2)cc1	SENP7 block 60 | SENP8 conf inactive | SENP6 confirm inactive | SENP7 confirm inactive | Casp3 SENP sel inactive | SENP luc ctr inactive
COc1ccccc1C(=O)Nc1ccnn1C1CCN(CCCc2ccccc2)CC1	none (no result: PPC-1+TRAIL kill)
COc1ccc(/C=C(\C#N)C(=O)OCC(=O)NC2CC2)cc1	none
CNC(=O)c1c(NC(=O)C2=COCCO2)sc2c1CCC(C)C2 (stereo not given)	none (no result: PPC-1+TRAIL kill)
CSc1ncccc1C(=O)NNc1cc(Cl)ccc1Cl	none (no result: PPC-1+TRAIL kill)
Cc1cnc(NC(=O)CCNC(=O)c2ccccc2Cl)s1	none
CCOC(=O)c1sc(NC(=O)c2ccc(CC)s2)nc1C	SENP7 block 66.9 | SENP8 conf inactive | SENP6 confirm inactive | SENP7 confirm inactive | Casp3 SENP sel inactive | SENP luc ctr inactive
O=C(Oc1ccc(/C=N/O)cc1)c1ccccc1	SENP6 inh 78.2, SENP7 block 80.0 | SENP8 conf 66.2 | SENP6 confirm 64.8 | SENP7 confirm 89.4 | Casp3 SENP sel 71.9 | SENP luc ctr 79.3
Cc1cccc(-c2cc3nc4c(c(N5CCOCC5)n3n2)CCCC4)c1	SENP6 inh 65.2, SENP8 block-2 52.6 | SENP8 conf 59.9 | SENP6 confirm 51.4 | SENP7 confirm inactive | Casp3 SENP sel inactive | SENP luc ctr inactive
CCC(=O)Nc1cccc(NC(=O)c2cc3ccccc3o2)c1	SENP6 inh 67, SENP8 block-2 54, SENP7 block 74 | SENP8 conf 74 | SENP6 confirm 67 | SENP7 confirm 88 | Casp3 SENP sel 74 | SENP luc ctr 70
O=C(O)c1ccccc1N/N=C\c1ccnc2ccccc12	SENP6 inh 94, SENP8 block-2 90, TRAIL sens C8 65 | SENP8 conf inactive | SENP6 confirm 100 | SENP7 confirm 103 | Casp3 SENP sel 97 | SENP luc ctr 94
Cc1cc(NC(=O)c2ccccc2)ncc1NC(=O)c1cccs1	SENP6 inh 64, SENP8 block-2 72 | SENP8 conf 76 | SENP6 confirm 74 | SENP7 confirm 93 | Casp3 SENP sel 90 | SENP luc ctr 80
COc1cc(Cn2c(N)c(C#N)c3nc4ccccc4nc32)cc(OC)c1	SENP6 inh 88.3 | SENP8 conf inactive | SENP6 confirm inactive | SENP7 confirm inactive | Casp3 SENP sel inactive | SENP luc ctr inactive
CN(C)/C=C(\C=O)c1onc(-c2ccccc2Cl)c1C#N	none
O=C(/C(=C/c1ccc(Cl)cc1)c1nc2ccccc2[nH]1)c1cccs1	none

Screening data (PubChem)
